# Compound activity: PubChem BioAssay, several laboratories
# Rows were chosen to be rich in hits. Some 1.2% of all compounds tested hit in one or more screens of this group.
# PrP 5UTR inh: inhibition of PrP 5' UTR reporter expression; inhibition, % (no concentration beside the values); hit rate 0.35% among 340,000; cell-based PrP 5' UTR mRNA reporter, plate reader; in the data active = inhibition above about 52%; also: 0 = median of the neutral control wells
# PrPC TRFRET: inhibitors of human cell surface prion protein PrPC, primary screen, cell-based, TR-FRET; Major prion protein (Homo sapiens), P04156; TR-FRET read-out; inhibition, % at 13.8 µM; hit rate 0.43% among 370,000; in the data active = inhibition above about 24%; also: 0% = median of the test wells and 100% = reference compound wells
# UGM FP inh: M. tuberculosis UGM enzyme inhibitors, primary screen, biochemical, fluorescence polarization, single point. purified UGM, fluorescence polarization probe displacement. inhibition, % at 10 µM. hit rate 0.06% among 320,000. AID 504406, 2011; in the data active = inhibition above about 10%, passing the limit was not always enough
# Target sequence (P9WIQ1 whole entry, looked up): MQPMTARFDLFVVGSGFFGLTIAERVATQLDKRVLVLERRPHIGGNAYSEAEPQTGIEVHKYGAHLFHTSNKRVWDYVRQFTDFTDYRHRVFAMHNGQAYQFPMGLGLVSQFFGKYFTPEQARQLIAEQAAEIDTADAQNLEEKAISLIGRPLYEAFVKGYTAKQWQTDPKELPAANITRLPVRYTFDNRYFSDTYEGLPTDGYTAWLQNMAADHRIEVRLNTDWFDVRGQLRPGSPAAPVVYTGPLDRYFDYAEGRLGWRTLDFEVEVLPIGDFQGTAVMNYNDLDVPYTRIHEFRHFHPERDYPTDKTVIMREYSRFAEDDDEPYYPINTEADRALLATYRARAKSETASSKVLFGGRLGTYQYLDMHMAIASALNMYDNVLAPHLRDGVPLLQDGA
# SSB-PriA inh: inhibitors of Klebsiella pneumoniae PriA binding to SSB C-terminal tail, primary screen, biochemical, AlphaScreen; AlphaScreen SSBct-PriA binding, biotinylated peptide; AID 1272365, 2023; hit rate 0.6% among 430,000; inhibition, % at 33 µM; PriA–SSB C-terminal tail interaction (Klebsiella pneumoniae); in the data active = inhibition mostly above about 37%, no sharp cut-off; inactive = mostly below about 20%;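 also: plate controls were negative control peptide for no effect and reference peptide for full effect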
# Rv3671c inh: Rv3671c serine protease inhibitors, primary screen, biochemical, fluorescence polarization, M. tuberculosis H37Rv. hit rate 0.048% among 320,000. inhibition, % at 5.96 µM. P9WHR9. AID 2606, 2010; in the data active = inhibition above about 38%;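 also: extracellular domain of Rv3671c used as enzyme; 0% = enzyme with DMSO and 100% = no enzyme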
# FadD28 binding: inhibitors of FadD28 bisubstrate probe binding, primary screen, biochemical, fluorescence polarization, single point | inhibition, % at 12.5 µM | hit rate 0.22% among 360,000 | AID 588549, 2011; in the data active = inhibition above about 8.5%, passing the limit was not always enough
# Starred values were filed as active, the others as inactive; nt = no result shown; ! = not active in a repeat.
SMILES,PrP 5UTR inh,PrPC TRFRET,UGM FP inh,SSB-PriA inh,Rv3671c inh,FadD28 binding
Cc1noc(C)c1S(=O)(=O)N1CCC(Cn2c(COc3ccccc3)nc3ccccc32)CC1,nt,nt,nt,-18.0,nt,nt
CC(Oc1cccc(F)c1)C(=O)N1CCN(c2ccc3nncn3n2)CC1 (centres undefined),nt,nt,nt,-10.0,nt,nt
CCC1CCC(C(=O)NNC(=O)c2cc(-c3ccco3)[nH]n2)CC1 (centres undefined),-3.4,-3.7,3.8,4.1,0.3,11.4*
CC(=NNc1nc(N2CCCCC2)nc(N2CCOCC2)n1)c1cccs1,nt,nt,nt,-6.3,nt,nt
COc1ccc(CC(=O)Nc2cc(C)nn2-c2nc3c(cnn3-c3cccc(C)c3C)c(=O)[nH]2)cc1,nt,nt,nt,60.0*,nt,nt
CCOC(=O)Cn1c(=NC(=O)c2cc(=O)c3ccccc3o2)sc2cc(S(N)(=O)=O)ccc21,nt,nt,nt,-4.0,nt,nt
O=C(Cc1ccccc1)Nc1ccc(Nc2ccc(-n3cccn3)nn2)cc1,nt,nt,nt,52.0*,nt,nt
CCOc1ccc(C=NNc2ccc(S(=O)(=O)Nc3ccccc3C(=O)O)cc2[N+](=O)[O-])cc1,-14.4,nt,0.5,16.5,10.2,5.2
N#C/C(=N\Nc1ccc(Cl)cc1)C(=O)c1ccccc1,-21.0,7.2,-0.1,nt,1.3,0.6
Nc1ccc(N=Nc2ccccc2)c2cccnc12,nt,-14.1,5.2,59.2*,7.5,3.1
O=S(=O)(Cc1ccccc1)NCCn1ccc(-c2cccs2)n1,nt,nt,nt,-30.0,nt,nt
O=C(c1cccc(F)c1)N1CCN(c2cc(N3CCCCC3)c(F)cc2[N+](=O)[O-])CC1,3.4,-6.0,-1.1,41.6*,7.8,-2.6
O=C(NN=C1CCCC1)c1[nH]c2ccc(Br)cc2c1-c1ccccc1,nt,6.3,0.9,2.6,-23.4,nt
CCCC(=O)OCC(=O)Nc1ccc(Cl)cc1[N+](=O)[O-],nt,nt,nt,78.3*,nt,nt
Nc1ccc2nc3c(=O)n(C4CCCCC4)c(=O)[nH]c3nc2c1,-67.7,-35.3,36.5*,-6.4,7.3,0.3
O=C(c1oc(=O)c2ccccc2c1-c1ccccc1)N1CCN(C2CCCCC2)CC1,9.7,-11.4,-1.0,-16.1,-0.4,-3.6
O=C1C=CC(=O)C2C1C1(Cl)C(Cl)=C(Cl)C2(Cl)C1(Cl)Cl (centres undefined),-5.0,-4.1,nt,4.8,nt,37.4*
Cc1cc2cc(CN(Cc3ccc4c(c3)OCO4)C(=O)c3cnccn3)c3nnnn3c2cc1C,-6.4,-0.9,1.9,39.2*,2.1,-1.1
O=C(c1cccs1)N(Cc1cccnc1)c1nc2ccc(Br)cc2s1,nt,nt,nt,-24.0,nt,nt
CCOC(=O)Nc1ccc2c(c1)Nc1ccccc1S2,-21.1,3.7,0.3,53.3*,8.8,-1.0
COc1cccc(Oc2cc(NN3CCCCC3)c([N+](=O)[O-])cc2[N+](=O)[O-])c1OC,-16.9,0.4,3.0,47.9*,-3.4,1.8
O=C1NC(=S)SC1=Cc1ccccc1Cl,-10.8,1.8,nt,-0.4,nt,-9.3
Cc1ncn(CC(=O)Nc2ccccc2-c2cn3cccc(C)c3n2)c(=O)c1C,nt,nt,nt,-13.0,nt,nt
CCN1CCCc2cc(CN(CCN3CCOCC3)C(=S)Nc3cccc(Cl)c3)ccc21,-16.8,0.4,-0.4,52.1*,6.3,-2.9
COc1cccc(NC(=O)Cn2c(=O)oc3cc(S(=O)(=O)N4CCCC4)ccc32)c1,-29.3,1.3,3.0,-3.8,3.1,24.0*
SMILES,PrP 5UTR inh,PrPC TRFRET,UGM FP inh,SSB-PriA inh,Rv3671c inh,FadD28 binding
O=C(CSc1n[nH]c(-c2ccccn2)n1)Nc1ccccc1F,-13.4,-7.5,4.5,49.8*,-0.4,-1.3
Cc1cc2nc3c(=O)[nH]c(=S)[nH]c3nc2cc1NC(=O)C(F)(F)F,-8.0,-32.0,18.8*,-4.6,20.9,0.8
Nc1ccccc1Nc1c(F)c(F)nc(F)c1Cl,-30.8,-0.4,2.5,38.5*,-6.3,-2.6
COc1ccc(Cn2c(O)c(/C=N/NC(=O)c3ccccc3O)c(=O)[nH]c2=O)cc1,-47.1,-0.8,0.5,nt,-12.7,16.8*
CC(C)c1cc(=O)n2c(n1)SCC2CC(=O)Nc1cccnc1 (centres undefined),nt,nt,nt,-1.0,nt,nt
COCCn1cc(NC(=O)NC2CCCCC2C)c2ccccc21 (centres undefined),nt,nt,nt,3.0,nt,nt
COc1ccccc1NC(=O)C1=C(C)Nc2nc(-c3cccs3)nn2C1c1ccccc1[N+](=O)[O-] (centres undefined),nt,nt,nt,35.0*,nt,nt
Cc1csc(NC(=O)c2ccccc2[N+](=O)[O-])n1,-25.4,-2.9,-0.7,-3.7,10.2,-3.6
C[C@H]1CCCCN1C(=O)C1CN(S(=O)(=O)C2CC2)C1,nt,nt,nt,-13.0,nt,nt
COc1ccc(/C=C2\CCCc3c2nc2ccccc2c3C(=O)O)cc1OC,nt,nt,48.4*,nt,2.2,nt
Cc1cc(C)cc(C(=O)Nc2nnc(N=Cc3ccc(Br)s3)s2)c1,nt,nt,nt,71.0*,nt,nt
c1ccc(-c2cn(C[C@H]3CC[C@H](Cn4cc(-c5ccccn5)nn4)O3)nn2)nc1,-20.6,2.1,1.9,109.1*,-1.5,-1.1
CC(=O)c1ccc(NC(=O)c2cccnc2-c2nc3ccccc3s2)cc1,nt,nt,nt,-5.0,nt,nt
CCOC(=O)c1[nH]c2ccccc2c1NC(=O)c1c(OCC)ccc2ccccc12,nt,nt,nt,19.0,nt,nt
Cn1c(=O)c2c(ncn2Cc2ccc(Cl)cc2)n(C)c1=O,-18.5,16.1,0.3,-8.0,-2.9,15.8*
CN(C)c1ccc(CCNC(=O)c2cccc3ccccc23)cc1,nt,nt,nt,5.0,nt,nt
CC1=C(C#N)c2nc(N)c(C#N)c(C)c2/C1=C\c1ccc(-c2ccccc2C(=O)O)o1,-18.4,-2.2,nt,2.9,nt,11.8*
O=C(Cc1cccs1)NCCc1nc(C2CC2)cc(C(F)(F)F)n1,nt,nt,nt,-9.0,nt,nt
O=C(CCN1C(=O)c2ccccc2S1(=O)=O)Nc1nc2ccccc2s1,nt,nt,nt,3.0,nt,nt
Cn1ccnc1SCC1CCN(S(=O)(=O)c2ccc3c(c2)CCCC3)CC1,nt,nt,nt,63.0*,nt,nt
Cc1ccc2c(c1)cc(CN(Cc1ccc3c(c1)OCO3)C(=O)c1cnccn1)c1nnnn12,-18.8,3.8,-2.8,-15.9,7.4,-1.9
Cc1ccc(NC(=O)C2CCN(C(=O)c3ccccc3C)CC2)nc1,-15.4,6.2,1.3,-7.8,0.0,-1.7
COc1ccc(OC)c2sc(N(CCCN(C)C)C(=O)c3ccc(S(=O)(=O)N4CCc5ccccc5C4)cc3)nc12,nt,nt,0.2,32.0,-2.3,nt
O=C(Nc1cnn(CC2CCOCC2)c1)c1ccc2c(c1)OCO2,nt,nt,nt,-12.0,nt,nt
